The supplement of paper PMC11417369
Over roughly 25,000 sequences, “ln(normalized median fluorescence intensity)” has its median near 6.7; the highest 2% begin near 10. This is one part of a sample in which the highest values are shown more often than they occur.

Test system: PfHDP1 homeodomain (GST-tagged)
Test: gcPBM binding intensity (ln(normalized median fluorescence intensity)); higher = stronger DNA binding
Outline: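 The highest Masliner-normalised natural-log median intensity across replicate spots of either probe orientation is reported as binding intensity. GST-tagged P. falciparum DNA-binding domains expressed in E. coli were applied for 1 h to an Agilent 4 × 180k array of primer-extended double-stranded 36-bp intergenic genomic probes plus negative controls, and bound protein was detected with Alexa488 anti-GST antibody and scanned at 488 nm.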

Row | Sequence | gcPBM binding intensity (ln)
1 | AAATTAATATTATGTGCATGCACAAAGAGGAACGAC [TGCATGCA_site754] | 11.8
2 | TTTTAAATAATACATACATGCATATATACACATATA [TGCATGCA_site8] | 6.58
3 | ATATATGTAACATATTGTACATATATGTATGTATGT [XGTACX_site3281] | 6.97
4 | ATATAATTAAAATGCTCACACACATAAAAAAAAATT [CACACA_site2148] | 8.58
5 | TATGTACACCCATATACACACCTCTATAATATATAT [CACACA_site4563] | 7.13
6 | TATATATTTTCTTTTGCACACTGTTTTCCTTTTTTT [CACACA_site2739] | 10.2
7 | GTATTCATTCCTTGAGTGCAATTGCAATAAATAAAA | 10.7
8 | AATATATCATTATATAAACACACAATATGTTTTTTA [CACACA_site9260] | 6.22
9 | AAATAAAGAATATAAATACACACTTAAATATATATT [CACACA_site4007] | 6.44
10 | TTGTACAAAAATAATGCACACTATATCAAGTTTTTT [CACACA_site5898] | 10.3
11 | TCCATATGCAAACTGGTGCACAAGTAGCTTTTATAT | 10.8
12 | TGATTCTAACTTATGGTGCAACATTATGGACACCGT | 10.5
13 | CAAAATATTTTTATAACACACATATATATAATGTGC [CACACA_site4767] | 6.52
14 | TTTTCATTTTTCTTTACACACATATATTTATTTATA [CACACA_site7119] | 7.15
15 | TAAATATATATATAAGTGCATTATATATATATATAA | 9.53
16 | AAAAAAATAAATAAATGTACACATATATATATATAT [XGTACX_site4350] | 9.25
17 | TAATTATTCTATTAAGTGCATATATTTTTAAAAAGA | 9.39
18 | TAGTTTTTATATAGCACACATATTGTGATTATGTAT [CACACA_site1196] | 6.83
19 | TTTATTTTAACTTGTTCACACATTTGAATAAATAAA [CACACA_site5064] | 6.3
20 | AAGAAAAAGAATAGACGGACAACTAATATAAAATAT [XGTACX_site7905] | 6.53

Row | Sequence | gcPBM binding intensity (ln)
21 | TATATATATATATGTATGCACTTTAATTTTATAAGG | 9.31
22 | CGCACTAAAAAACACACACACACACCCATATATATA [CACACA_site4152] | 7.19
23 | TATACATATGTATGCACACATACATACCCATATAAT [CACACA_site5842] | 9.42
24 | ATACTAAATGAACACACACACATATAGATTTATAAC [CACACA_site6200] | 6.87
25 | AAGTATGTATCACAAAGTACTTAAGCATATATTTAA [XGTACX_site4121] | 6.57
26 | ATAGAACTATATTGCACACATAATATATATATATAT [CACACA_site3189] | 10.7
27 | GATGATTCAATTTATGCACACTAAAAATTAATTATA [CACACA_site4308] | 10.1
28 | TATTAATTATAAGATGCATGTGCAAAAATATGTTCC [TGCATGCA_site51] | 10.2
29 | ATATAAATATAGTGTGCACACACATAATATATATAT [CACACA_site8713] | 10.7
30 | CATATAGATTTGTTCACACACACACTAAAAAAAAAA [CACACA_site7212] | 6.7
31 | ATATTACCCATATATGCACACATTGTAGTTATTTAT [CACACA_site2636] | 9.18
32 | TTTGAAAAGTTGAAATGTACACATTTACACATATTT [XGTACX_site1641] | 6.24
33 | TAAATACATAAAAATTGTACACATTGTTTTCTCTTT [XGTACX_site6435] | 6.49
34 | AATCAAAGTAATTTAACACACAATTTTAATACTGTT [CACACA_site7169] | 6.23
35 | TTTATCTAAATATGTGTGCACTCGTTAATTTTTTTT | 10.8
36 | CAGACGCACGTATTTGCACACATTGCCACGTAATTA [CACACA_site3349] | 10.2
37 | TTTTTTTCTCTCTCTACACACAAGGTTTAATTTAAA [CACACA_site1690] | 6.81
38 | ATTTATGTTATATATACACACACAAAAGAAAAAAAA [CACACA_site8977] | 6.89
39 | TATACACATATATAAAGTACATATATGTGTAAAAAA [XGTACX_site8582] | 6.8
40 | TTTACATTTATGTGCACACATTCCATTTGAAAGTAA [CACACA_site1953] | 10.9

Row | Sequence | gcPBM binding intensity (ln)
41 | TCCTATATCACAAATGTGCACAGAAAAAAAAAATAT | 11
42 | TAAAGATATAAATGCACACGTATTAAAAAAAAAATA [CACACA_site952] | 9.54
43 | CTTATTTTGTTATAAGTGCATTTTTTAAAATTTCTT | 8.33
44 | GGTATTTTCACATATAGTACACAAAAATAAAATAAA [XGTACX_site2139] | 6.68
45 | ATCATATTTATGTTGGTGCATTATGCATGGATTTTA [GTGCAC_site9795] | 10.8
46 | TTTTTATCAAATAAATGTACACATATTAAATGAAAT [XGTACX_site555] | 6.6
47 | TATAAAAATAAGCACACACACAAATATATATTTATT [CACACA_site922] | 6.77
48 | TTATTTTTTTTATATATATGTATAAATATATATATA [XGTACX_negctrl_site441] | 7.84
49 | TTTTCATTTTTCTTTACACACATATATATATATATA [CACACA_site2236] | 9.23
50 | AAATAATTAGCTATTTGTACATATATACATATTTAT [XGTACX_site4652] | 6.37
51 | AAAGGATTTATACTAGTGCAAAAATATAAAAATATA | 9.12
52 | AGACACGTATACGATGCACACGTATGCTTTATATAT [CACACA_site9363] | 8.32
53 | TAATTTCTTATGTAGTGTACAAATAATATATGATAT [XGTACX_site597] | 6.39
54 | AAAAATAATGCACATATATATAATATGTATATGTAT [CACACA_negctrl_site443] | 11.1
55 | TATGTATATATTTGTGCACACCAAAGTTTGATTTTA [CACACA_site1861] | 11.4
56 | ATAATAAAATAAATCACACATAATATAATGTAATAT [CACACA_site6144] | 6.49
57 | CACAAAAAGAAACACACACACATATATATTTATTAT [CACACA_site3646] | 6.73
58 | TTTATTTTATCATTTGCACACGCACGCCCACATAAA [CACACA_site353] | 10.6
59 | GAAAAATTAATAAATAAACACACATATATATATATA [CACACA_site8835] | 9.29
